# Results from PubChem BioAssay (NCATS).
# Results filed as inconclusive are left out. The source made the active and inactive calls. The call rests on the fitted dose curve; in most records, active means well fitted activation curve with a large enough effect; inconclusive means small, poorly fitted or top-dose-only effect; inactive means flat fitted curve, though single readings scatter.
# Test: Validation screen for small molecules that induce DNA re-replication in MCF 10A normal breast cells (AID 463097); further: nearly all actives have a fitted effect of over 60% in size; on re-replication induction: 0% is about no effect
# Conditions: MCF 10A cells, DNA re-replication phenotype imaging; series mostly up to 46.1 µM; re-replication induction: at the top concentration
# Excerpt: NIH Molecular Libraries Probe Production Network [MLPCN]
# NIH Chemical Genomics Center [NCGC]
# Assay Provider: Melvin DePamphilis, NICHD, NIH
# Eukaryotic cells normally restrict genome duplication to once per cell division. When this process is aberrant, DNA re-replication occurs when cells reinitiate DNA replication before the first round of replication is complete. DNA re-replication induces the DNA damage response, arrests cell proliferation, and triggers apoptosis. The cell cycle components cyclin A, Cdt-1, Cdc6 and geminin are critical regulators of this process and their misregulation results in DNA re-replication in normal and cancer cells. To identify compounds that induce re-replication in normal cells, an image-based assay was used to measure DNA content of nuclei, as detected by the fluorescent DNA binding dye, Hoechst. Cell nuclei were imaged by a fluorescence scanning plate imager and compounds that induce DNA re-replication were identified by the increase of nuclei with elevated fluorescence intensity.
# For screening, 250 cells in 5 uL/well were dispensed into black clear 1536-well plates (Aurora) using a solenoid-based dispenser. Following transfer of 23 nL compound or DMSO vehicle by a pin tool, the plates were incubated 48 hr at 37 C and 5% CO2. After addition of 1 uL/well Hoescht stain, the plates were incubated 40 min at 37 C, 5% CO2 and total intensity of fluorescent objects (nuclei) were enumerated by an Acumen Explorer Ex3 (TTP LabTech) fluorescence scanning plate imager (405 nm excitation, 500-530 nm emission).
# Keywords: NIH Roadmap, MLPCN, MLI, MLSMR, qHTS, NCGC, DNA replication, cancer
# Potency means the concentration at half of the fitted maximal effect.
SMILES,re-replication induction,Potency
Clc1cccc(N2CCNCC2)c1,-2.71% (inactive),–
CCCN1CCC[C@@H]2Cc3nc(N)ncc3C[C@H]21,-1.91% (inactive),–
CC[N+](CC)(CC)CC,-0.955% (inactive),–
NCC1(CC(=O)O)CCCCC1,-1.35% (inactive),–
CCC1(C2=NCCN2)Cc2ccccc2O1 (configuration not stated),0.898% (inactive),–
CC(=O)[C@H]1CC[C@H]2[C@@H]3CC[C@H]4C[C@H](O)CC[C@]4(C)[C@H]3C(=O)C[C@]12C,-2.95% (inactive),–
Nc1ccncc1,-7.74% (inactive),–
COc1ccccc1N1CCNCC1,1.48% (inactive),–
Cc1ccc(S(=O)(=O)N[C@@H](CCCCN)C(=O)CCl)cc1,-2.38% (inactive),–
CN1C[C@H](CNC(=O)OCc2ccccc2)C[C@@H]2c3cccc4c3c(cn4C)C[C@H]21,–,15.8 µM (active)
O=C1NCN(c2ccccc2)C12CCN(CC1COc3ccccc3O1)CC2 (configuration not stated),13.9% (inactive),–
NCC(CC(=O)O)c1ccc(Cl)cc1 (configuration not stated),-2.42% (inactive),–
CCCC(C)(COC(N)=O)COC(=O)NC(C)C (configuration not stated),-2.18% (inactive),–
Fc1ccc(C(OCCN2CCN(CCCc3ccccc3)CC2)c2ccc(F)cc2)cc1,–,12.6 µM (active)
CCn1cc(C(=O)O)c(=O)c2ccc(C)nc21,-2.08% (inactive),–
CNCC(O)c1ccc(O)cc1 (configuration not stated),-3.73% (inactive),–
Cc1cccc(C)c1NC1=NCCCS1,3.16% (inactive),–
COc1cc2c(c(OC)c1OC)-c1ccc(OC)c(=O)cc1[C@@H](NC(C)=O)CC2,–,0.0398 µM (active)
Cc1ncc(CNC(=O)N(CCCl)N=O)c(N)n1,-3.87% (inactive),–
N#CC(C#N)=Cc1ccc(O)c(O)c1,0.947% (inactive),–
NN=C(N)N,–,inactive
c1ccc2c(c1)OCC(C1=NCCN1)O2 (configuration not stated),–,7.94 µM (active)
c1ccc(C2CC2)c(OCC2=NCCN2)c1,4.77% (inactive),–
COc1ccc(Cc2nccc3cc(OC)c(OC)cc23)cc1OC,20.6% (inactive),–
NCC(O)c1ccc(O)cc1 (configuration not stated),0.86% (inactive),–
C=C(C)[C@H]1Cc2c(ccc3c2O[C@@H]2COc4cc(OC)c(OC)cc4[C@@H]2C3=O)O1,–,1.41 µM (active)
CC(CCc1ccccc1)NC(C)C(O)c1ccc(O)cc1 (configuration not stated),14.4% (inactive),–
